“And” between values parts separate entries of the source, which are not always exact repeats. Equal entries are not always repeated. Compounds without any hit were thinned out: in the full panel of roughly 83,000, 20% have a hit.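 A percent growth of 40 corresponds to 60% growth inhibition; 0 means no net growth; -100 means all cells died. Active threshold: below 10.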 The source made the active and inactive calls.
Experiments:
Test in all cases: NCI-60 one-dose screen, 48 h (100 = growth as untreated, 0 = no growth, -100 = all killed)
[1] = test system: DU-145 prostate; conditions: 10 µM unless noted
[2] = test system: K-562 leukemia; conditions: 10 µM unless noted
[3] = test system: MALME-3M melanoma; conditions: 10 µM unless noted
[4] = test system: MDA-MB-231 breast; conditions: 10 µM unless noted
[5] = test system: RXF 393 renal; conditions: 10 µM unless noted
[6] = test system: SF-268 CNS; conditions: 10 µM unless noted
[7] = test system: SF-295 CNS; conditions: 10 µM unless noted
[8] = test system: SF-539 CNS; conditions: 10 µM unless noted
[9] = test system: UACC-257 melanoma; conditions: 10 µM unless noted
[10] = test system: M14 melanoma; conditions: 10 µM unless noted
[11] = test system: HCT-15 colon; conditions: 10 µM unless noted
[12] = test system: HT29 colon; conditions: 10 µM unless noted
[13] = test system: SNB-75 CNS; conditions: 10 µM unless noted
[14] = test system: SNB-19 CNS; conditions: 10 µM unless noted
[15] = test system: U251 CNS; conditions: 10 µM unless noted
[16] = test system: PC-3 prostate; conditions: 10 µM unless noted
[17] = test system: UACC-62 melanoma
[18] = test system: LOX IMVI melanoma; conditions: 10 µM
[19] = test system: SK-MEL-5 melanoma; conditions: 10 µM unless noted
[20] = test system: SK-MEL-28 melanoma; conditions: 10 µM unless noted

Measured: growth

OCCOc1ccc(-c2cc(-c3ccccn3)nc(-c3ccccn3)c2)cc1
inactive: [3] 17.3% | [4] 21.4% | [6] 15% | [7] 14.6% | [11] 19.1% | [13] 24.1% | [14] 20.6% | [16] 20.1%
active: [1] -10.2% | [2] -2.31% | [5] 2.52% | [8] -6.53% | [9] 1.35% | [10] -62.5% | [12] 4.07% | [15] 4.7% | [17]; 10 µM unless noted -44.8% | [18] -29.6%

C=CC(C)(C)n1cc(C2=C(O)C(=O)C(c3cn(C(C)(C)C=C)c4ccccc34)=C(O)C2=O)c2ccccc21
inactive: [1] 92.9% | [2] 79.5% | [3] 90.6% | [4] 92.6% | [5] 93.2% | [6] 74.7% | [7] 83.5% | [8] 76.6% | [9] 94% | [10] 69.9% | [11] 84.2% | [12] 99.3% | [13] 67.8% | [14] 80.2% | [15] 82.6% | [16] 80.8% | [17]; 10 µM 100% | [18] 97.2%
active: [17]; 100 µM -85.8% and -96.5%

CC(C)C(=O)OCCOc1ccc(C(C)(C)C)cc1
inactive: [1] 104% | [2] 103% | [3] 97.3% | [4] 90.5% | [5] 109% | [6] 96.1% | [7] 99.3% | [8] 99.5% | [9] 87.7% | [10] 107% | [11] 100% | [12] 93.1% | [13] 94.1% | [14] 98.8% | [15] 88.4% | [16] 91.6% | [19] 102% | [18] 95.8% | [20] 110%

CC(=O)C[n+]1ccc(C)cc1Sc1ccccc1C
inactive: [1] 98.1% | [2] 102% | [3] 102% | [4] 89.3% | [5] 134% | [6] 93% | [7] 96.8% | [8] 88.5% | [9] 97.8% | [10] 90.7% | [11] 97.1% | [12] 99.1% | [13] 76% | [14] 91.1% | [15] 93.3% | [16] 91.8% | [19] 92% | [18] 86.6% | [20] 104%

O=Cc1ccc(O)c(O)c1
inactive: [1] 94.9% | [2] 103% | [3] 108% | [4] 99.7% | [5] 88.3% | [6] 74.1% | [7] 103% | [8] 81.9% | [9] 93.7% | [11] 103% | [12] 105% | [13] 87.2% | [14] 86% | [15] 102% | [16] 82.9% | [19] 95.3% | [17]; 10 µM unless noted 98.2% | [18] 91.2% | [20] 92.4%

CCC(C)C1CCC(O)CC1 (configuration not stated)
inactive: [1] 101% | [2] 99.2% | [3] 32.8% | [4] 112% | [5] 108% | [6] 99.3% | [7] 105% | [8] 94.8% | [9] 103% | [10] 99% | [11] 104% | [12] 105% | [13] 91.7% | [14] 112% | [15] 98.8% | [16] 100% | [17]; 10 µM unless noted 104% | [18] 101% | [20] 106%

COC1OC(COC(C)=O)C(OC(C)=O)C(OC(C)=O)C1OC(C)=O (configuration not stated)
inactive: [1] 111% | [2] 102% | [3] 96.9% | [4] 90% | [5] 114% | [6] 101% | [7] 90.1% | [8] 98.4% | [9] 85% | [11] 97.2% | [12] 95.5% | [13] 95.7% | [14] 102% | [15] 102% | [16] 87.2% | [19] 117% | [17]; 10 µM unless noted 86.5% | [18] 98.5% | [20] 94.2%

COC1CC(OC(=O)c2ccc([N+](=O)[O-])cc2)C(COC(=O)c2ccc([N+](=O)[O-])cc2)O1 (configuration not stated)
inactive: [1] 119% | [2] 107% | [3] 140% | [4] 105% | [5] 103% | [6] 112% | [7] 94.5% | [8] 105% | [9] 91.9% | [11] 100% | [12] 121% | [13] 87.3% | [14] 101% | [15] 97.2% | [16] 89.8% | [19] 95.7% | [17]; 10 µM unless noted 98.1% | [18] 103% | [20] 101%

Cc1ccc(C)c2c1CCC2=O
inactive: [1] 102% | [2] 133% | [3] 103% | [4] 117% | [5] 87.9% | [6] 96.8% | [7] 91.6% | [8] 95.6% | [9] 107% | [11] 100% | [12] 105% | [13] 86.1% | [14] 93% | [15] 103% | [16] 98.6% | [19] 97.5% | [17]; 10 µM unless noted 99.9% | [18] 96.2% | [20] 104%

Nc1ncnc(Nc2ccccc2)n1
inactive: [1] 120% | [2] 98.8% | [3] 124% | [4] 115% | [5] 118% | [6] 112% | [7] 113% | [8] 108% | [9] 108% | [11] 103% | [12] 108% | [13] 104% | [14] 109% | [15] 111% | [16] 101% | [19] 104% | [17]; 10 µM unless noted 115% | [18] 104% | [20] 107%

OCCNc1ccccc1
inactive: [1] 103% | [2] 104% | [3] 102% | [4] 104% | [5] 109% | [6] 97.2% | [7] 108% | [8] 95.9% | [9] 108% | [10] 97.8% | [11] 105% | [12] 104% | [13] 91.3% | [14] 116% | [15] 97.6% | [16] 95.7% | [17]; 10 µM unless noted 109% | [18] 94.3% | [20] 107%

NC(CSSCC(N)C(=O)O)C(=O)O (configuration not stated)
active: [3] 4.18% | [4] 2.86% | [5] -37.9% | [8] -36.8% | [9] 5.8% | [10] 2.4% | [12] 5.05% | [13] -3.17% | [14] -6.03% | [17]; 10 µM unless noted -19.3%
inactive: [1] 36% | [2] 13.8% | [6] 28.1% | [7] 11% | [11] 34.5% | [15] 27% | [16] 27.3% | [18] 18.2% | [20] 18.5%

Cc1ccc(/C=N/NC(N)=S)s1
inactive: [1] 110% | [2] 103% | [3] 108% | [4] 104% | [5] 99.3% | [6] 98.7% | [7] 105% | [8] 97.6% | [9] 109% | [10] 102% | [11] 109% | [12] 110% | [13] 91.2% | [14] 103% | [15] 102% | [16] 92.2% | [17]; 10 µM unless noted 102% | [18] 101% | [20] 113%

O=c1n(CC2CO2)c(=O)n(CC2CO2)n1CC1CO1 (configuration not stated)
active: [7] -10.3%
inactive: [1] 38.4% | [2] 57.4% | [3] 107% | [4] 110% | [5] 80.2% | [6] 53.5% | [8] 18.8% | [9] 86.6% | [11] 60.5% | [12] 69.5% | [13] 79.5% | [14] 62.4% | [15] 54.3% | [16] 70% | [19] 67.1% | [17]; 10 µM unless noted 54.1% | [18] 52.1% | [20] 93%

N#C/C(=C\c1ccc2c(c1)OCO2)c1ccccc1
inactive: [1] 106% | [2] 21.4% | [3] 80.7% | [4] 66.8% | [5] 83.6% | [6] 86.4% | [7] 71.3% | [8] 80% | [9] 85.8% | [11] 49.4% | [12] 35.5% | [13] 76.2% | [14] 86.4% | [15] 55% | [16] 84.8% | [19] 54.6% | [17]; 10 µM unless noted 69.7% | [18] 78.3% | [20] 87.7%

Nc1ccccc1SC1CC(=O)N(c2ccc(Cl)c(Cl)c2)C1=O (configuration not stated)
inactive: [1] 113% | [2] 122% | [3] 177% | [4] 94.4% | [5] 130% | [6] 97.6% | [7] 127% | [8] 83.1% | [10] 94.8% | [11] 118% | [12] 96.2% | [13] 79.9% | [14] 96.6% | [15] 103% | [19] 104% | [17]; 10 µM unless noted 87.6% | [18] 98.5% | [20] 108%
active: [9] -6.15%

CCOC(=O)CNC
inactive: [1] 116% | [2] 96.8% | [3] 114% | [4] 97.8% | [5] 108% | [6] 115% | [7] 96.7% | [8] 99.7% | [9] 81.7% | [11] 99.1% | [12] 117% | [13] 83.4% | [14] 100% | [15] 89.4% | [16] 93.9% | [19] 101% | [17]; 10 µM unless noted 94.8% | [18] 95.6% | [20] 105%

— PubChem BioAssay (NCI)
